Drawing on ChEMBL document CHEMBL3988442, “University of Dundee, Small-Polar-MMV Screening Library” (2021), this text covers Percent Effect for 40 molecules.

One experiment addresses T1, Aspartate--tRNA(Asp/Asn) ligase (Mycobacterium tuberculosis (strain ATCC 25618 / H37Rv)) (UniProt P9WFW3).
T1 sequence (whole entry): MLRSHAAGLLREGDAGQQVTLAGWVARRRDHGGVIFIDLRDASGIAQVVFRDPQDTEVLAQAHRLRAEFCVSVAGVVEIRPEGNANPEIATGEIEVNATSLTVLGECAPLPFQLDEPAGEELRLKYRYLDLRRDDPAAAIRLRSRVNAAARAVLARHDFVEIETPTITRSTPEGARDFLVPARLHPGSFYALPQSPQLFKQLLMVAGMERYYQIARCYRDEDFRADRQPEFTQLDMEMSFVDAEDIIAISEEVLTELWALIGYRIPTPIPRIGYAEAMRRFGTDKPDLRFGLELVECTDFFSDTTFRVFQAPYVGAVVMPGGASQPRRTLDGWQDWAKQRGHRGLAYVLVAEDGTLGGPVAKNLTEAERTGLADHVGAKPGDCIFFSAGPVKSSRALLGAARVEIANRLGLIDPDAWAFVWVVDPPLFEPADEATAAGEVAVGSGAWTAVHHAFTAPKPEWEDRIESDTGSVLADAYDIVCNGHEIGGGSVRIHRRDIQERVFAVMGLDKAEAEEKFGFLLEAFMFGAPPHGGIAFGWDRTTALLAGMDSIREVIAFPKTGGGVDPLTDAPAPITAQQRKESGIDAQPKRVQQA
As to the kind of experiment: Assay for Asp RNA synthetase-1 from Mycobacterium tuberculosis. The settings on record: 30 µM. Also on record: scale not given: direction of the effect not stated beside the values. The format is functional.
Take `CCC1c2cccn2CCN1C(=O)c1ccc2nonc2c1` (stereo not given): the Percent Effect is 4.26%.
For `COc1cc(C(=O)N(Cc2ccc(F)cc2)C2CC2)cc2c1OCCO2`, the Percent Effect came to 9.07%.
In the case of `Cc1oncc1C(=O)N1CCC2(C1)CN(c1cccnc1)C(=O)CN2C` (stereo not given), the Percent Effect was -6.17%.
As for `Cc1ccccc1C(=O)CN1C(=O)c2ccccc2CS1(=O)=O`, the Percent Effect was determined as 0.881%.
Regarding `Cn1nc(C2CCCN(C(=O)CO)C2)cc1O` (stereo not given), the Percent Effect was 3.92%.
Regarding `CCc1ncnc2c1CCN(C(=O)Cc1ccccn1)CC2`, the Percent Effect was -1.97%.
As for `COCC1CC2(CCN(Cc3ccc(OC)cc3)CC2)CN1C(C)C` (stereo not given), the Percent Effect was -1.24%.
Turning to `Cc1cc(C(F)(F)F)nn1CC(C)C(=O)Nc1ccncc1` (stereo not given), the Percent Effect was found to be 2.67%.
As for `CCc1ccccc1C(=O)N1CCN(S(C)(=O)=O)[C@@H](C)C1`, the Percent Effect was 0.259%.
For `CCNC(=O)N(C)C(c1cccc(F)c1)c1ccccn1` (stereo not given), the Percent Effect is -4.31%.
As for `CCc1nc(CN2CCCN(C(=O)C(C)n3cncn3)CC2)cs1` (stereo not given), the Percent Effect is -3.06%.
For `CCN1CCO[C@]2(CCC[C@H]2COCc2csc(C)n2)C1`, the Percent Effect is -0.869%.
Still for that read-out and setting: the same measure for `Cc1nc(C)n(CC2CN(c3ncccn3)Cc3nccn3C2)n1` (stereo not given): -0.127%; for `CC(=O)N1CCNCC1c1cccc(C(=O)N(C)C)c1` (stereo not given): -4.15%.
Still for that read-out and setting: with `Cc1nc(C2CCCN2CC(=O)N2CCCc3ccccc32)no1` (stereo not given) the figure was 2.35%; with `Cc1ccc(CN2CCn3c(C(=O)N(C)C)cnc3C2)s1`, 5.69%; with `O=c1[nH]c(CCN2CCCC(Cn3cncn3)C2)nc2ccccc12` (stereo not given), -3.23%.
Turning to `CC(C)OCCOCc1cccc(NC(=O)NCc2ccncc2)c1`, the Percent Effect was 13%.
For `Cc1cnn(CC2CCCN2CCc2nc3ccccc3c(=O)[nH]2)c1` (stereo not given), the Percent Effect is -3.23%.
For `CN(Cc1ccccc1)C1COC2(CCN(Cc3nccs3)CC2)C1` (stereo not given), the Percent Effect was -2.36%.
In the case of `O=C(CN1CCCC1Cn1cncn1)NCCOc1cccc(F)c1` (stereo not given), the Percent Effect is -0.983%.
In the case of `O=C(C1CCOCC1)N1C[C@@H]2C[C@@H](c3nc(C4CC4)cs3)O[C@@H]2C1`, the Percent Effect came out at 2.07%.
On to `Fc1cccc(-c2nc(CN3CCn4c(nnc4C4CC4)C3)co2)c1`, for which the Percent Effect was determined as 6.1%.
Take `COCC1CC2(CCN(C(=O)c3ccc(OC)c(Cl)c3)CC2)CO1` (stereo not given): the Percent Effect is 0.918%.
Consider `O=C(CCc1cccnc1)N1CCCC(n2cncn2)C1` (stereo not given), for which the Percent Effect was -2.66%.
Regarding `CCOCCn1nc(C)cc1C(=O)N1CC[C@](C)(O)[C@H](C)C1`, the Percent Effect is -4.03%.
Still for that read-out and setting: with `Cc1cccc(OCCC(=O)N2CCCN(C(N)=O)CC2)c1C` the figure was 0.542%; with `CN(C)C(=O)NCc1cc2n(n1)CCN(C[C@H]1[C@@H]3CNC[C@@H]31)C2`, -4.99%; with `CCc1nnc(CN(C)c2nc(C(C)C)nc3c2cnn3C)o1`, 5.74%.
`Cc1ccc(NS(=O)(=O)c2cc3c(c(C(=O)O)c2)OCCO3)c(F)c1`: the Percent Effect was -2.58%.
The same measure, in the same setting: with `COc1cccc(CNc2nc(O)cc(C3CC(=O)N(C)C3)n2)c1` (stereo not given) the figure was 4.42%.
Turning to `CC(C)COCC(NC(=O)c1cc[nH]n1)c1ccco1` (stereo not given), the Percent Effect was 7.45%.
The same measure, in the same setting: the same measure for `COCCn1ccc2cc(NC(C)=O)ccc21`: -5.18%; for `Cc1n[nH]c(C2CN(C(=O)c3cc(Cl)c[nH]3)CCO2)n1` (stereo not given): 2.37%.
As for `Cc1ccc(CN(C)C(=O)CN2CC(n3cccn3)C2)o1`, the Percent Effect came to 1.26%.
On to `O=C(COc1coc(CN2CCCCCC2)cc1=O)c1ccccc1`, for which the Percent Effect was -4.01%.
Still for that read-out and setting: with `Cc1cccc(CNCc2c(C)nn(C)c2N2CCOCC2)n1` the figure was 3.77%; with `Cc1ncsc1-c1nnc(C2CCN(CC3CCCCC3)CC2)o1`, -2.81%; with `Cc1ccc([C@@H]2CN(C(=O)c3csc(C)n3)C[C@H]2NC(=O)C2CC2)cc1`, -3.36%.
With `COc1cccc(OCC2CCCN(C(C)=O)C2)c1` (stereo not given), the Percent Effect came out at 3.99%.

The next experiment has as its target Shiga toxin 2 (Escherichia coli O157:H7) (UniProt P09385+P09386). Briefly: E. coli 0.157:H7 Shiga Toxin SOP - stx2 screening assay. The format is functional. More on the design: scale not given: direction of the effect not stated beside the values. The settings on record: 30 µM.
With `CCC1c2cccn2CCN1C(=O)c1ccc2nonc2c1` (stereo not given), the Percent Effect is -4.14%.
The same measure, in the same setting: with `COc1cc(C(=O)N(Cc2ccc(F)cc2)C2CC2)cc2c1OCCO2` the figure was -12.1%; with `Cc1oncc1C(=O)N1CCC2(C1)CN(c1cccnc1)C(=O)CN2C` (stereo not given), -13.7%.
`Cc1ccccc1C(=O)CN1C(=O)c2ccccc2CS1(=O)=O`: the Percent Effect was -11.1%.
Regarding `Cn1nc(C2CCCN(C(=O)CO)C2)cc1O` (stereo not given), the Percent Effect turned out to be 10.4%.
Turning to `CCc1ncnc2c1CCN(C(=O)Cc1ccccn1)CC2`, the Percent Effect was -18.4%.
Still for that read-out and setting: the same measure for `COCC1CC2(CCN(Cc3ccc(OC)cc3)CC2)CN1C(C)C` (stereo not given): 1.66%; for `Cc1cc(C(F)(F)F)nn1CC(C)C(=O)Nc1ccncc1` (stereo not given): -18.1%; for `CCc1ccccc1C(=O)N1CCN(S(C)(=O)=O)[C@@H](C)C1`: -3%.
As to `CCNC(=O)N(C)C(c1cccc(F)c1)c1ccccn1` (stereo not given), the Percent Effect was -5.85%.
With `CCc1nc(CN2CCCN(C(=O)C(C)n3cncn3)CC2)cs1` (stereo not given), the Percent Effect was 9.04%.
Turning to `CCN1CCO[C@]2(CCC[C@H]2COCc2csc(C)n2)C1`, the Percent Effect is 7.16%.
`Cc1nc(C)n(CC2CN(c3ncccn3)Cc3nccn3C2)n1` (stereo not given): the Percent Effect is 11.6%.
On the same count and under the same terms, with `CC(=O)N1CCNCC1c1cccc(C(=O)N(C)C)c1` (stereo not given) the figure was 8.72%.
On the same count and under the same terms, with `Cc1nc(C2CCCN2CC(=O)N2CCCc3ccccc32)no1` (stereo not given) the figure was -12.2%.
For `Cc1ccc(CN2CCn3c(C(=O)N(C)C)cnc3C2)s1`, the Percent Effect is -13.3%.
For the molecule `O=c1[nH]c(CCN2CCCC(Cn3cncn3)C2)nc2ccccc12` (stereo not given), the Percent Effect was -25.8%.
In the case of `CC(C)OCCOCc1cccc(NC(=O)NCc2ccncc2)c1`, the Percent Effect is -69.6%.
For `Cc1cnn(CC2CCCN2CCc2nc3ccccc3c(=O)[nH]2)c1` (stereo not given), the Percent Effect was 2.14%.
Take `CN(Cc1ccccc1)C1COC2(CCN(Cc3nccs3)CC2)C1` (stereo not given): the Percent Effect was -24.7%.
Still for that read-out and setting: with `O=C(CN1CCCC1Cn1cncn1)NCCOc1cccc(F)c1` (stereo not given) the figure was 18.7%; with `O=C(C1CCOCC1)N1C[C@@H]2C[C@@H](c3nc(C4CC4)cs3)O[C@@H]2C1`, 17.3%; with `Fc1cccc(-c2nc(CN3CCn4c(nnc4C4CC4)C3)co2)c1`, -39.6%.
Turning to `COCC1CC2(CCN(C(=O)c3ccc(OC)c(Cl)c3)CC2)CO1` (stereo not given), the Percent Effect is -4.71%.
In the case of `O=C(CCc1cccnc1)N1CCCC(n2cncn2)C1` (stereo not given), the Percent Effect came to 1.94%.
Take `CCOCCn1nc(C)cc1C(=O)N1CC[C@](C)(O)[C@H](C)C1`: the Percent Effect was 4.67%.
For `Cc1cccc(OCCC(=O)N2CCCN(C(N)=O)CC2)c1C`, the Percent Effect was 7.91%.
Consider `CN(C)C(=O)NCc1cc2n(n1)CCN(C[C@H]1[C@@H]3CNC[C@@H]31)C2`, for which the Percent Effect is -21.2%.
`CCc1nnc(CN(C)c2nc(C(C)C)nc3c2cnn3C)o1`: the Percent Effect is -7.55%.
Turning to `Cc1ccc(NS(=O)(=O)c2cc3c(c(C(=O)O)c2)OCCO3)c(F)c1`, the Percent Effect was -5.6%.
For the molecule `COc1cccc(CNc2nc(O)cc(C3CC(=O)N(C)C3)n2)c1` (stereo not given), the Percent Effect stood at 12.2%.
For the molecule `CC(C)COCC(NC(=O)c1cc[nH]n1)c1ccco1` (stereo not given), the Percent Effect was determined as 9.69%.
On to `COCCn1ccc2cc(NC(C)=O)ccc21`, for which the Percent Effect was -9.31%.
With `Cc1n[nH]c(C2CN(C(=O)c3cc(Cl)c[nH]3)CCO2)n1` (stereo not given), the Percent Effect is -2.92%.
As to `Cc1ccc(CN(C)C(=O)CN2CC(n3cccn3)C2)o1`, the Percent Effect is -26.8%.
Same read-out and setting: the same measure for `O=C(COc1coc(CN2CCCCCC2)cc1=O)c1ccccc1`: -112%; for `Cc1cccc(CNCc2c(C)nn(C)c2N2CCOCC2)n1`: -0.864%; for `Cc1ncsc1-c1nnc(C2CCN(CC3CCCCC3)CC2)o1`: -22.2%.
`Cc1ccc([C@@H]2CN(C(=O)c3csc(C)n3)C[C@H]2NC(=O)C2CC2)cc1`: the Percent Effect came out at 15.2%.
With `COc1cccc(OCC2CCCN(C(C)=O)C2)c1` (stereo not given), the Percent Effect is -11%.
